Compounds without any hit were thinned out: in the full panel of roughly 83,000, 20% have a hit.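 Interpretation: 100, growth as untreated; towards 0, rising growth inhibition; 0, no net growth; 0 to -100, cell death. Compounds scoring below 10 were considered active.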 Values without a mark were called inactive. The source made the active and inactive calls.
test system: NCI-H522 lung; experiment: NCI-60 one-dose screen, 48 h (100 = growth as untreated, 0 = no growth, -100 = all killed); details: 10 µM unless noted

Structure (SMILES)	growth
CCCCC(=O)Nc1nc2ccc(SCCC)cc2s1	28.8%
O=C(COc1ccc(Cl)cc1Cl)N1N=C(c2ccc(Cl)cc2Cl)CC1(O)c1cc(F)c(Cl)cc1Cl (stereo not given)	95%
Nc1nccc2c1ccn2-c1ccc(NC(=O)Nc2cccc(C(F)(F)F)c2)cc1	87.2%
COc1ccc(CNc2nc3ccccc3c3c(=O)c4ccccc4sc23)cc1OC	77.4%
O=C1CCC(=O)N1C1CCCCC1	103%
Nc1ccc(S(=O)(=O)Nc2ccnn2-c2ccccc2)cc1	101%
COc1ccc(C2=NN(C(=O)COc3ccc(Cl)cc3)C(O)(c3cc(F)c(Cl)cc3Cl)C2)cc1OC (stereo not given)	-66.4% (active)
NCC(=O)NS(=O)(=O)OC[C@H]1O[C@@H](n2cnc3c(N)ncnc32)[C@H](O)[C@@H]1O	-51.6% (active)
CCCC(=O)Oc1ccc(/C(=C(\C)c2ccc(Cl)cc2)c2ccc(OCCN(CC)CC)cc2)cc1	-55% (active)
O=C(NCCNc1nccc(-c2c(-c3cccc(O)c3)nc3sccn23)n1)c1ccc(N2CCOCC2)c(C(F)(F)F)c1	74.4%
C#C[C@@]1(O)[C@@H](CO)O[C@@H](n2cc(Br)c3c(Cl)ccnc32)[C@@H]1O	32%
CN(C)c1ccc(/C=N/N=C(N)N)cc1	66.7%
C=C1c2c(Cl)ccc(O)c2C(O)=C2C(=O)[C@]3(O)C(O)=C(C(N)=O)C(=O)[C@@H](N(C)C)[C@@H]3[C@@H](O)[C@H]12	11.6%
O=C(Nc1ccccc1Cl)c1c[nH]c(=O)c(-c2ccc(N3CCCOC4(CC4)C3)cc2)c1	53.6%
Cc1ccc2oc(=O)cc(C3C(C#N)=C(N)Oc4c3ccc3ccccc43)c2c1 (stereo not given)	48.6%
COc1ccc2c(-c3ccc(F)cc3)c(C#N)c(=NC(C)=O)oc2c1	5.83% (active)
O=C(Nc1ccc(-n2ccc3c(NC(=O)c4ccccc4)ncnc32)cc1)c1cccc(C(F)(F)F)c1	45.4%
C=C1C(=O)O[C@H]2[C@H]1CC/C(COC(=O)n1ccnc1C)=C\CC[C@@]1(C)O[C@@H]21	66.3%
CCn1cc(C(=O)O)c(=O)c2cc(F)c(N3CCN(CC(=O)Nc4ccc(C(C)=O)cc4)CC3)cc21	96.9%
COc1ccc(Cl)cc1NC(=O)c1cc2c([nH]1)-c1nc(NC(=O)C(C)(C)C)sc1CC2	38%
COc1ccccc1P(c1ccccc1OC)c1ccccc1OC	92.4%
Nc1nc(=S)ss1	94.2%
CCCOC(=O)c1ccc([N+](=O)[O-])o1	85.4%
O=C(CSc1nnc(-c2ccc(Cl)cc2)o1)Nc1ccc(C(=O)/C=C/c2ccccc2)cc1	86.7%
Cc1ccc(NC(=O)CN2CCOCC2)cc1Cl	76.5%
CCCCCC/C=N/Nc1ccc([N+](=O)[O-])cn1	78.2%

test system: A549/ATCC NSCLC; experiment: as above; details: 10 µM unless noted

Structure (SMILES)	growth
O=[N+]([O-])c1cccc2cc(S(=O)(=O)O)ccc12	74.2%
COc1ccc(SC2c3ccc(O)cc3Oc3nc(N)c(C#N)c(N)c32)cc1 (stereo not given)	84.6%
Nc1nccc2c1ccn2-c1cccc(NC(=O)c2ccc(N3CCOCC3)c(C(F)(F)F)c2)c1	10.8%
COc1ccc(OC)c(NCC(=O)n2nc(/C=C\c3ccc(O)c(OC)c3)cc2/C=C\c2ccc(O)c(OC)c2)c1	21.4%
O=C(Nc1ccc(-n2cc(-c3ccncc3)c(-c3ccc(O)c(Cl)c3)n2)cc1)c1cc(C(F)(F)F)cc(C(F)(F)F)c1	54.8%
CC(C)(C)OC(=O)N1CCN(CCn2cc(C(F)(F)F)c3c(Cl)ncnc32)CC1	96%
COc1cc([C@@H]2c3cc4c(cc3C(OC3O[C@@H]5COC(C)O[C@H]5[C@H](O)[C@H]3O)C3COC(=O)[C@@H]32)OCO4)cc(OC)c1O (stereo not given in full)	29.7%
CNCCCOc1c(Br)cc(CCNC(=O)/C(Cc2cc(Br)c(OC)c(Br)c2)=N/O)cc1Br	-16.7% (active)
CCCCCCCCN(CCCCCCCC)CC(O)c1cc(-c2ccccc2)nc2ccc(OC)cc12 (stereo not given)	78.6%
CC(C)(C)NC(C1=CC(C)(C)c2ccccc2C1=O)c1ccccc1 (stereo not given)	-9.21% (active)
CCOC(=O)C1CSC(C)(C(=O)OCC)N1 (stereo not given)	98.9%
COc1ccc(-c2coc3c(CO)c(O)ccc3c2=O)cc1	90.5%
O=C(Cn1c2ccccc2c2ccncc21)N/N=C/c1c[nH]c2ccccc12	25.2%
CCCCC(=O)Nc1nc2ccc(SCCC)cc2s1	35.8%
O=C(COc1ccc(Cl)cc1Cl)N1N=C(c2ccc(Cl)cc2Cl)CC1(O)c1cc(F)c(Cl)cc1Cl (stereo not given)	107%
Nc1nccc2c1ccn2-c1ccc(NC(=O)Nc2cccc(C(F)(F)F)c2)cc1	91.3%
COc1ccc(CNc2nc3ccccc3c3c(=O)c4ccccc4sc23)cc1OC	61.6%
O=C1CCC(=O)N1C1CCCCC1	115%
Nc1ccc(S(=O)(=O)Nc2ccnn2-c2ccccc2)cc1	97.7%
COc1ccc(C2=NN(C(=O)COc3ccc(Cl)cc3)C(O)(c3cc(F)c(Cl)cc3Cl)C2)cc1OC (stereo not given)	81.3%

Structure (SMILES)	growth
NCC(=O)NS(=O)(=O)OC[C@H]1O[C@@H](n2cnc3c(N)ncnc32)[C@H](O)[C@@H]1O	9.7% (active)
CCCC(=O)Oc1ccc(/C(=C(\C)c2ccc(Cl)cc2)c2ccc(OCCN(CC)CC)cc2)cc1	-51% (active)
O=C(NCCNc1nccc(-c2c(-c3cccc(O)c3)nc3sccn23)n1)c1ccc(N2CCOCC2)c(C(F)(F)F)c1	64.1%
C#C[C@@]1(O)[C@@H](CO)O[C@@H](n2cc(Br)c3c(Cl)ccnc32)[C@@H]1O	46.2%
CN(C)c1ccc(/C=N/N=C(N)N)cc1	70.7%
C=C1c2c(Cl)ccc(O)c2C(O)=C2C(=O)[C@]3(O)C(O)=C(C(N)=O)C(=O)[C@@H](N(C)C)[C@@H]3[C@@H](O)[C@H]12	9.74% (active)
O=C(Nc1ccccc1Cl)c1c[nH]c(=O)c(-c2ccc(N3CCCOC4(CC4)C3)cc2)c1	57.8%
Cc1ccc2oc(=O)cc(C3C(C#N)=C(N)Oc4c3ccc3ccccc43)c2c1 (stereo not given)	71.1%
COc1ccc2c(-c3ccc(F)cc3)c(C#N)c(=NC(C)=O)oc2c1	53.4%
O=C(Nc1ccc(-n2ccc3c(NC(=O)c4ccccc4)ncnc32)cc1)c1cccc(C(F)(F)F)c1	32.7%
C=C1C(=O)O[C@H]2[C@H]1CC/C(COC(=O)n1ccnc1C)=C\CC[C@@]1(C)O[C@@H]21	89.3%
CCn1cc(C(=O)O)c(=O)c2cc(F)c(N3CCN(CC(=O)Nc4ccc(C(C)=O)cc4)CC3)cc21	94.6%
COc1ccc(Cl)cc1NC(=O)c1cc2c([nH]1)-c1nc(NC(=O)C(C)(C)C)sc1CC2	60.6%
COc1ccccc1P(c1ccccc1OC)c1ccccc1OC	82.2%
Nc1nc(=S)ss1	97.5%
CCCOC(=O)c1ccc([N+](=O)[O-])o1	101%
O=C(CSc1nnc(-c2ccc(Cl)cc2)o1)Nc1ccc(C(=O)/C=C/c2ccccc2)cc1	96%
Cc1ccc(NC(=O)CN2CCOCC2)cc1Cl	95.3%
CCCCCC/C=N/Nc1ccc([N+](=O)[O-])cn1	90.6%

From PubChem BioAssay (NCI)
